About 2,000 (36%) of roughly 5,500 compounds were called active. About 18% were inconclusive and are not listed. The list shows a part of the results. A number with no mark means an inactive call. No stated cut-off is given here; in the data, active means normalized growth mostly below about 0.91 (no sharp cut-off); inconclusive means no clear call, values can overlap the other calls; inactive means mostly above about 0.92.
Experiment: chemical genetic growth profiling, strain panel (AID 1159580);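 further: tested at 20 µM; growth read once vehicle control cultures reached saturation at 30 °C; 1 = growth at the plate median or of vehicle wells; lower values mean less growth of the strain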
Conditions: growth OD

With `CCOC(=O)c1c(C)cc(OC)cc1O` the normalized growth (S. cerevisiae deletion strains, locus YJR075W, strain HOC1, hits give low values) was 0.936, the normalized growth (S. cerevisiae deletion strains, locus YKL009W, strain mrt4, hits give low values) was 0.939 and the normalized growth (S. cerevisiae deletion strains, locus YKL068W, hits give low values) was 0.956. It also gave a normalized growth (S. cerevisiae deletion strains, locus YKL085W, strain MDH1 (second series), hits give low values) of 0.946, a normalized growth (S. cerevisiae deletion strains, locus YKL085W, strain MDH1, hits give low values) of 0.946 and a normalized growth (S. cerevisiae deletion strains, locus YKL160W, strain elf1, hits give low values) of 0.976. For the same compound, the normalized growth (S. cerevisiae deletion strains, locus YKL190W, strain CNB1, hits give low values) was 0.996, the normalized growth (S. cerevisiae deletion strains, locus YKR001C, strain vps1, hits give low values) was 0.842 (active) and the normalized growth (S. cerevisiae deletion strains, locus YKR026C, strain gcn3, hits give low values) was 0.951. The normalized growth (S. cerevisiae deletion strains, locus YKR091W, strain srl3, hits give low values) was 0.971, the normalized growth (S. cerevisiae deletion strains, locus YLL001W, strain dnm1, hits give low values) was 0.962 and the normalized growth (S. cerevisiae deletion strains, locus YLL026W, hits give low values) was 0.965. It also gave a normalized growth (S. cerevisiae deletion strains, locus YLL041C, strain sdh2, hits give low values) of 0.96, a normalized growth (S. cerevisiae deletion strains, locus YLR027C, strain aat2, hits give low values) of 0.963 and a normalized growth (S. cerevisiae deletion strains, locus YLR039C, strain RIC1, hits give low values) of 0.872. For the same compound, the normalized growth (S. cerevisiae deletion strains, locus YLR058C, strain SHM2, hits give low values) was 0.993, the normalized growth (S. cerevisiae deletion strains, locus YLR102C, strain apc9, hits give low values) was 0.946 and the normalized growth (S. cerevisiae deletion strains, locus YLR113W, strain HOG1, hits give low values) was 0.835 (active). The normalized growth (S. cerevisiae deletion strains, locus YLR221C, strain rsa3, hits give low values) was 0.949, the normalized growth (S. cerevisiae deletion strains, locus YLR258W, strain gsy2, hits give low values) was 0.964 and the normalized growth (S. cerevisiae deletion strains, locus YLR262C, strain YPT6 (second series), hits give low values) was 0.731 (active). For the same compound, the normalized growth (S. cerevisiae deletion strains, locus YLR262C, strain YPT6, hits give low values) was 0.928, the normalized growth (S. cerevisiae deletion strains, locus YLR268W, strain sec22, hits give low values) was 0.958 and the normalized growth (S. cerevisiae deletion strains, locus YLR320W, strain mms22, hits give low values) was 0.859 (active). The normalized growth (S. cerevisiae deletion strains, locus YLR330W, strain CHS5, hits give low values) was 1.01, the normalized growth (S. cerevisiae deletion strains, locus YLR342W, strain FKS1 (second series), hits give low values) was 0.971 and the normalized growth (S. cerevisiae deletion strains, locus YLR342W, strain FKS1, hits give low values) was 0.984. It also gave a normalized growth (S. cerevisiae deletion strains, locus YLR357W, strain rsc2, hits give low values) of 0.969, a normalized growth (S. cerevisiae deletion strains, locus YLR370C, strain arc18, hits give low values) of 0.981 and a normalized growth (S. cerevisiae deletion strains, locus YLR371W, strain rom2, hits give low values) of 0.962. The normalized growth (S. cerevisiae deletion strains, locus YLR384C, strain iki3, hits give low values) was 0.972, the normalized growth (S. cerevisiae deletion strains, locus YLR418C, strain cdc73, hits give low values) was 0.891 and the normalized growth (S. cerevisiae deletion strains, locus YML016C, strain PPZ1, hits give low values) was 0.988. It also gave a normalized growth (S. cerevisiae deletion strains, locus YML032C, strain rad52, hits give low values) of 0.91, a normalized growth (S. cerevisiae deletion strains, locus YML120C, strain ndi1, hits give low values) of 0.972 and a normalized growth (S. cerevisiae deletion strains, locus YML124C, strain tub3, hits give low values) of 0.947. For the same compound, the normalized growth (S. cerevisiae deletion strains, locus YMR058W, strain fet3, hits give low values) was 0.968, the normalized growth (S. cerevisiae deletion strains, locus YMR078C, strain ctf18, hits give low values) was 0.926 and the normalized growth (S. cerevisiae deletion strains, locus YMR125W, strain sto1, hits give low values) was 1. It also gave a normalized growth (S. cerevisiae deletion strains, locus YMR129W, hits give low values) of 0.977, a normalized growth (S. cerevisiae deletion strains, locus YMR205C, strain PFK2, hits give low values) of 0.887 and a normalized growth (S. cerevisiae deletion strains, locus YMR223W, strain ubp8, hits give low values) of 0.924. The normalized growth (S. cerevisiae deletion strains, locus YMR231W, strain pep5, hits give low values) was 0.985, the normalized growth (S. cerevisiae deletion strains, locus YMR263W, strain SAP30, hits give low values) was 0.985 and the normalized growth (S. cerevisiae deletion strains, locus YMR307W, strain GAS1, hits give low values) was 0.996. For the same compound, the normalized growth (S. cerevisiae deletion strains, locus YNL067W, strain RPL9B, hits give low values) was 0.99, the normalized growth (S. cerevisiae deletion strains, locus YNL071W, strain lat1, hits give low values) was 0.795 (active) and the normalized growth (S. cerevisiae deletion strains, locus YNL128W, strain TEP1, hits give low values) was 1.01. For the same compound, the normalized growth (S. cerevisiae deletion strains, locus YNL153C, strain GIM3, hits give low values) was 0.989, the normalized growth (S. cerevisiae deletion strains, locus YNL183C, strain NPR1, hits give low values) was 0.872 and the normalized growth (S. cerevisiae deletion strains, locus YNL209W, strain ssb2, hits give low values) was 0.992. The normalized growth (S. cerevisiae deletion strains, locus YNL233W, strain BNI4, hits give low values) was 0.98, the normalized growth (S. cerevisiae deletion strains, locus YNL248C, strain rpa49, hits give low values) was 0.936 and the normalized growth (S. cerevisiae deletion strains, locus YNL250W, strain rad50, hits give low values) was 0.963. The normalized growth (S. cerevisiae deletion strains, locus YNL271C, strain bni1, hits give low values) was 0.949, the normalized growth (S. cerevisiae deletion strains, locus YNL298W, strain CLA4, hits give low values) was 0.965 and the normalized growth (S. cerevisiae deletion strains, locus YNL307C, strain MCK1, hits give low values) was 0.734 (active). For the same compound, the normalized growth (S. cerevisiae deletion strains, locus YNL322C, strain KRE1 (second series), hits give low values) was 0.952, the normalized growth (S. cerevisiae deletion strains, locus YNL322C, strain KRE1, hits give low values) was 0.989 and the normalized growth (S. cerevisiae deletion strains, locus YNR049C, strain mso1, hits give low values) was 0.967. The normalized growth (S. cerevisiae deletion strains, locus YNR052C, strain pop2, hits give low values) was 0.976, the normalized growth (S. cerevisiae deletion strains, locus YOL006C, strain TOP1, hits give low values) was 0.77 and the normalized growth (S. cerevisiae deletion strains, locus YOL012C, strain htz1) was 0.775. For the same compound, the normalized growth (S. cerevisiae deletion strains, locus YOL147C, strain pex11, hits give low values) was 0.947, the normalized growth (S. cerevisiae deletion strains, locus YOR001W, strain rrp6, hits give low values) was 0.974 and the normalized growth (S. cerevisiae deletion strains, locus YOR061W, strain CKA2, hits give low values) was 1. The normalized growth (S. cerevisiae deletion strains, locus YOR069W, strain VPS5, hits give low values) was 0.989, the normalized growth (S. cerevisiae deletion strains, locus YOR070C, strain gyp1, hits give low values) was 0.963 and the normalized growth (S. cerevisiae deletion strains, locus YOR080W, strain dia2, hits give low values) was 0.997. It also gave a normalized growth (S. cerevisiae deletion strains, locus YOR083W, strain WHI5, hits give low values) of 0.955, a normalized growth (S. cerevisiae deletion strains, locus YOR106W, strain vam3, hits give low values) of 0.936 and a normalized growth (S. cerevisiae deletion strains, locus YOR136W, strain idh2, hits give low values) of 0.955. The normalized growth (S. cerevisiae deletion strains, locus YOR144C, strain elg1, hits give low values) was 0.957, the normalized growth (S. cerevisiae deletion strains, locus YOR184W, strain ser1, hits give low values) was 0.808 (active) and the normalized growth (S. cerevisiae deletion strains, locus YOR231W, strain MKK1, hits give low values) was 0.924. The normalized growth (S. cerevisiae deletion strains, locus YOR265W, strain rbl2, hits give low values) was 0.962, the normalized growth (S. cerevisiae deletion strains, locus YOR270C, strain vph1, hits give low values) was 0.727 (active) and the normalized growth (S. cerevisiae deletion strains, locus YOR290C, strain snf2, hits give low values) was 0.929. The normalized growth (S. cerevisiae deletion strains, locus YOR316C, strain cot1, hits give low values) was 0.964, the normalized growth (S. cerevisiae deletion strains, locus YPL051W, strain arl3, hits give low values) was 0.96 and the normalized growth (S. cerevisiae deletion strains, locus YPL055C, strain LGE1, hits give low values) was 0.972. The normalized growth (S. cerevisiae deletion strains, locus YPL078C, strain atp4, hits give low values) was 0.932, the normalized growth (S. cerevisiae deletion strains, locus YPL106C, strain sse1, hits give low values) was 1.02 and the normalized growth (S. cerevisiae deletion strains, locus YPL240C, strain hsp82, hits give low values) was 0.987. The normalized growth (S. cerevisiae deletion strains, locus YPL241C, strain CIN2, hits give low values) was 0.991, the normalized growth (S. cerevisiae deletion strains, locus YPL256C, strain CLN2, hits give low values) was 0.866 and the normalized growth (S. cerevisiae deletion strains, locus YPR119W, strain clb2, hits give low values) was 0.933. For the same compound, the normalized growth (S. cerevisiae deletion strains, locus YPR141C, strain kar3, hits give low values) was 0.946, the normalized growth (S. cerevisiae deletion strains, locus YPR163C, strain tif3, hits give low values) was 0.957 and the normalized growth (S. cerevisiae deletion strains, locus YPR167C, strain met16, hits give low values) was 0.96. The normalized growth (S. cerevisiae deletion strains, strain wtn01, hits give low values) was 0.928 and the normalized growth (S. cerevisiae strains, strain wild type, hits give low values) was 0.978.
